An excerpt weighted towards active compounds, which were near 2.5% of everything screened.
Bst PK mod = Pyruvate Kinase; 1.2% of 51,000 active; Potency, µM; purified pyruvate kinase, luminescence ATP production; ribose 5-phosphate activator present at AC10; AID 361, 2006; in the data active = potency below about 11 µM; inconclusive = mostly about 12 µM to 25 µM;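 the screen sought inhibitors and activators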;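 note: scaled between full activation by ribose 5 phosphate and full inhibition by luteolin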
Luciferase inh = qHTS Assay for Inhibitors of Firefly Luciferase; 2.2% of 72,000 active; purified firefly luciferase, luminescence, 8 min; Potency, µM (series often up to 57.1 µM), without a hit: at the highest dose activity change, negative = inhibition, hits mostly inhibitors; active = well fitted inhibition curve with a large enough effect; inconclusive = small, poorly fitted or top-dose-only effect; note: nearly all actives have a fitted effect of over 40% in size
Target sequence (P08659 whole entry, looked up): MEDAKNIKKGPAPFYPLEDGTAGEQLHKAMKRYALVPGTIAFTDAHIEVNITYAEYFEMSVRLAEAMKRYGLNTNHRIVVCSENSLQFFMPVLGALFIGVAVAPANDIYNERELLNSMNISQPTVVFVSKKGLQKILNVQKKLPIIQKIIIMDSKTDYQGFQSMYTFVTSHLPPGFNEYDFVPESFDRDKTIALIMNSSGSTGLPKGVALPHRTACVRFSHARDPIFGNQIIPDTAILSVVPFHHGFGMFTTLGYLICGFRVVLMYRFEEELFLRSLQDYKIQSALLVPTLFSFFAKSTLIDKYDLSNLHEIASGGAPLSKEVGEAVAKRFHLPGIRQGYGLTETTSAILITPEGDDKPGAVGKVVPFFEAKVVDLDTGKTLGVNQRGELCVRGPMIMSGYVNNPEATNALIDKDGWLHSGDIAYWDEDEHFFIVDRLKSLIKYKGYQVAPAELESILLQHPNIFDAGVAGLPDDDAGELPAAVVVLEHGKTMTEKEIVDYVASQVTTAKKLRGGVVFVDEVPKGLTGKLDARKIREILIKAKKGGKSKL
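Firefly luciferase (PKLight detection mix) with 10 uM ATP in pH 7.2 imidazole buffer (KCl, MgCl2, Tween 20, BSA). Compounds tested across a concentration series (qHTS). Luminescence read after 8 min at ambient temperature.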
* hit, by the source's call; [ ] = another dose, or the depositor's remark. Unless noted, % is set by controls: 0 for no effect and ±100 for the full control effect; potency is the fitted concentration of half-maximal effect.

CCOc1ccc(OCC(=O)N2CCOCC2)cc1 was read as Bst PK mod >57 and Luciferase inh -0.8%.
CCOC(=O)Nc1nc(-c2ccccc2)c(C)s1 was read as Luciferase inh 0.0%[11.4 µM].
`O=C(Nc1ccc2oc(-c3ccncc3)nc2c1)c1ccccc1F` gave Luciferase inh -11.8%.
`O=C(COC(=O)c1ccccn1)c1ccc(Br)cc1` gave Luciferase inh 10µM*.
Cc1cc(C(=O)NC2=NCCS2)cs1 was read as Luciferase inh 15.8µM*.
`CSCC[C@@H]1NC(=O)C/C=C\[C@@H](C)COC(=O)[C@@H](CCSC)NC(=O)C/C=C\[C@@H](C)COC1=O` gave Luciferase inh 0.6%[11.4 µM].
Screening COCCCn1cnc2c(c1=O)c1nc3ccccc3nc1n2-c1ccccc1 returned Bst PK mod >57 and Luciferase inh 0.8%.
`COc1cc([C@H]2c3cc4c(cc3[C@@H](O[C@H]3O[C@H]5CO[C@@H](C)O[C@H]5[C@@H](O)[C@@H]3O)[C@@H]3COC(=O)[C@H]23)OCO4)cc(OC)c1O` gave Luciferase inh 0.8%[25.5 µM].
COc1ccc(-c2noc(CCC(=O)Nc3cc(Cl)c(OC)cc3OC)n2)cc1 was read as Bst PK mod >57 and Luciferase inh 15.8µM*.
`Cc1c(C(=O)O)nc(/C=C\C(=O)O)[nH]c1=O` gave Luciferase inh 0.6%[11.4 µM].
For OC1(C(O)(c2ccc(-c3ccccc3)cc2)c2ccc(-c3ccccc3)cc2)CCCCC1 the results were Luciferase inh 1.7%[11.4 µM].
Screening Nc1ncnc2c1ncn2[C@H]1O[C@@H](CO)[C@@H](O)[C@H]1N returned Luciferase inh 0.1%[11.4 µM].
`CCN1C(=O)[C@H]2[C@H]3[C@H](O)[C@H](O)C/C(=N/O[C@@H](C)CN4CCCc5nc(C)c(C)cc54)[C@@H]3CC[C@@H]2C1=O` gave Luciferase inh 0.3%[11.4 µM].
`C#CCCCO/N=C1/[C@H]2O[C@@H]2[C@@H](O)[C@H]2[C@H]1CCn1c(=O)n(Cc3cc4c(cc3Cl)OCO4)c(=O)n12` gave Luciferase inh -0.2%[11.4 µM].
Cc1ccc2c(CC(=O)N3CCc4ccccc43)coc2c1 was read as Bst PK mod >57 and Luciferase inh 20µM*.
For CC(C)CN1C(=O)c2ccc(C(=O)Nc3ccncc3)cc2C1=O the results were Bst PK mod >57 and Luciferase inh -1.7%.
For CN(C)c1ccc(-c2nc(NCc3cccnc3)c3ccccc3n2)cc1 the results were Luciferase inh -14.6%[2.29 µM].
CC(=O)Nc1cccc(Oc2ccc(-c3noc(C)n3)cc2)c1 was read as Bst PK mod inactive and Luciferase inh 12.6µM*.
`CCN(CC(=O)O)CC(=O)O` gave Luciferase inh 0.2%[11.4 µM].
For Cc1csc(NC(=O)c2cc3c(s2)CCC3)n1 the results were Bst PK mod inconclusive and Luciferase inh 2.51µM*.
`C/C(CCN1CCCCc2nc(C)c(C)cc21)=N\O[C@@H](C)CN1CCCc2nc(C)c(C)cc21` gave Luciferase inh 0.8%[11.4 µM].
Screening CC(=O)c1cccc(NC(=O)c2cnn3ccccc23)c1 returned Luciferase inh 12.6µM*.
Screening O=C(O)CCCC[C@H]1CCSS1 returned Luciferase inh -1.6%.
Screening Nc1nc(Nc2cccc(F)c2)nc2ccccc12 returned Bst PK mod 9.38* and Luciferase inh 10µM*.
Screening CC(=O)Nc1ccc(Oc2ccc3nc(C)[nH]c3c2)cc1 returned Bst PK mod >25.6 and Luciferase inh -2.2%[25.5 µM].
Screening COCCNc1ncnc2ccc(-c3ccccc3OC)cc12 returned Luciferase inh 0.7%[2.29 µM].
For CC(=O)Nc1ccc(S(=O)(=O)N2CCN(C(=O)N3CCOCC3)CC2)cc1 the results were Bst PK mod 3.16* and Luciferase inh 0.5%.
Screening COc1ccc(-c2noc(-c3ccc(Cl)cc3)n2)cc1 returned Bst PK mod 5.41* and Luciferase inh inconclusive.
For CN(C)CCCn1cnc2cc(Cl)c(Cl)cc21 the results were Luciferase inh 3.5%[11.4 µM].
Screening COC(=O)c1sc(NC(=O)c2cc3c(s2)CCCC3)nc1C returned Bst PK mod >57 and Luciferase inh 1.6%.
`COCCN1C(=O)c2ccc(C(=O)Nc3nccs3)cc2C1=O` gave Luciferase inh -27.6%.
`O=c1c(-c2ccccc2)nc2cnc(N3CCNCC3)nc2n1C1CC1` gave Luciferase inh -0.2%[11.4 µM].
Screening NC(=S)SCCC(=O)O returned Luciferase inh 0.4%[11.4 µM].
Screening COc1cccc(NC(=O)Cc2cccs2)c1 returned Bst PK mod >57 and Luciferase inh -5.1%.
Screening O=C(Cn1nnc(-c2ccc(CN3CCOCC3)cc2)n1)N1CCCc2ccccc21 returned Bst PK mod 5.56* and Luciferase inh -0.8%.
For Cc1ccccc1C(=O)Nc1ccc2c(c1)OCO2 the results were Bst PK mod inconclusive and Luciferase inh 15.8µM*.
For Cc1ccc(S(=O)(=O)c2nc(-c3cccs3)oc2SCC(N)=O)cc1 the results were Bst PK mod 9.09* and Luciferase inh 2.7%.
For COc1ccc(OC)c(NC(=O)c2cc3ccccc3o2)c1 the results were Luciferase inh -20.3%.
For O=C(O)C[n+]1ccccc1 the results were Luciferase inh -0.8%[11.4 µM].
Screening O=C(Cc1ccccc1)Nc1ccc(CN2CCOCC2)cc1 returned Bst PK mod >57 and Luciferase inh -24.7%.
`COc1ccc(NC(=O)c2cc(C(C)C)on2)cc1OC` gave Luciferase inh -12.1%.
For O=C(Nc1cccc(-c2cn3cccnc3n2)c1)c1ccco1 the results were Luciferase inh -16.1%.
`O=C(Cn1cc2c(n1)CCCC2)N1CCCc2ccccc21` gave Luciferase inh -1.4%.
For CCN1C(=O)[C@H]2[C@H]3[C@H](O)[C@H](O)C/C(=N/O[C@@H](C)c4cn([C@H]5COC[C@H]5O)nn4)[C@@H]3CC[C@@H]2C1=O the results were Luciferase inh 1.4%[11.4 µM].
Screening CC(=O)c1cccc(NC(=O)Nc2ccc(C(=O)N3CCOCC3)cc2)c1 returned Luciferase inh 12.6µM*.
For O=C(Nc1cccc2ncccc12)c1cc2ccccc2o1 the results were Bst PK mod >57 and Luciferase inh -14.9%.
`CCC(=C(CC)c1ccc(O)cc1)c1ccc(O)cc1` gave Luciferase inh 0.8%[25.5 µM].
COc1ccc(OC)c2[nH]c(=O)c(CCNS(=O)(=O)c3ccc(Cl)cc3)cc12 was read as Bst PK mod 4.35* and Luciferase inh -1.5%.
Screening Cc1cc2nc(-c3ccc(NC(=O)C(C)C)cc3)oc2cc1C returned Luciferase inh -1.3%.
`Cc1ccc(N2CN=c3s/c(=C\c4cccnc4)c(=O)n3C2)cc1` gave Bst PK mod >25.6 and Luciferase inh -0.9%[25.5 µM].
`Cc1ccccc1-c1nnc(-c2ccccc2)o1` gave Luciferase inh 12.6µM*.
`Fc1ccc([C@H]2CCNC[C@H]2COc2ccc3c(c2)OCO3)cc1` gave Luciferase inh 5.01µM*.
Screening COc1ncc2nc(-c3ccc(F)cc3)c(=O)n(Cc3ccc(F)cc3)c2n1 returned Luciferase inh 1.1%[11.4 µM].
NC(N)=N/N=C\c1ccc(O)c(C(=O)O)c1 was read as Luciferase inh 4.6%[11.4 µM].
For NC(=O)c1cc2ccc(O)cc2oc1=NCc1ccccc1 the results were Luciferase inh -4.6%.
`Cn1c2ccc(F)cc2c2ncn(CCN3CCOCC3)c(=O)c21` gave Luciferase inh 0.0%.
Screening C=C1CCO[C@@]2([C@H](O)[C@@](C)(O)CO)NC(=O)[C@]1(O)NC2=O returned Luciferase inh 0.2%[11.4 µM].
For CCOC(=O)c1c(O)[nH]c(=O)c(CC)c1C the results were Luciferase inh 0.3%[11.4 µM].
